According to the supplement of paper PMC6555819:

Assays:
Assay in all cases: PBM binding z-score (relative to random genomic background probes); higher = stronger binding; sequences stand for … in GC…GCGATTGACAGCGTAGAATGAAGG
[1] = test system: FXR:RXRa (NR concentration 270 nM, RXRa partner concentration 90 nM)
In short: (§1)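 Binding z-scores were set against random background probes. The data came from custom Agilent 4×180K protein-binding microarrays carrying double-stranded probes with 34-nt variable regions, incubated 1 h with ligand-free nuclear receptor dimers. Partner-specific antibodies detected binding, and scanned fluorescence was regression-normalized.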

[2] = test system: LXRa:RXRa (NR concentration 270 nM, RXRa partner concentration 90 nM)
In short: as §1

[3] = test system: LXRa homodimer (NR concentration 270 nM)
In short: as §1

[4] = test system: LXRb:RXRa (NR concentration 270 nM, RXRa partner concentration 90 nM)
In short: as §1

[5] = test system: LXRb homodimer (NR concentration 270 nM)
In short: as §1

[6] = test system: PPARa:RXRa (NR concentration 270 nM, RXRa partner concentration 90 nM)
In short: as §1

[7] = test system: PPARg:RXRa (NR concentration 180 nM, RXRa partner concentration 90 nM)
In short: as §1

[8] = test system: PPARg:RXRa 270nM:90nM, anti-RXR (NR concentration 270 nM, RXRa partner concentration 90 nM)
In short: as §1

[9] = test system: PPARg:RXRa 30nM:10nM, anti-RXR (NR concentration 30 nM, RXRa partner concentration 10 nM)
In short: as §1

[10] = test system: PPARg:RXRa 90nM:30nM, anti-RXR (NR concentration 90 nM, RXRa partner concentration 30 nM)
In short: as §1

[11] = test system: PPARg:RXRa DBDmut IVT, anti-RXR (DBD mutation: RXRa K156A/R161A, NR concentration 270 nM, RXRa partner concentration 90 nM)
In short: as §1

[12] = test system: PPARg:RXRa IVT, anti-PPARg (NR concentration 270 nM, RXRa partner concentration 90 nM)
In short: as §1

[13] = test system: PPARg DBDmut:RXRa IVT, anti-PPARg (DBD mutation: PPARg1 K132A/R137A, NR concentration 270 nM, RXRa partner concentration 90 nM)
In short: as §1

[14] = test system: PPARg DBDmut IVT, anti-PPARg (DBD mutation: PPARg1 K132A/R137A, NR concentration 270 nM)
In short: as §1

[15] = test system: PPARg homodimer (NR concentration 180 nM)
In short: as §1

[16] = test system: PXR:RXRa (NR concentration 270 nM, RXRa partner concentration 90 nM)
In short: as §1

[17] = test system: PXR homodimer (NR concentration 270 nM)
In short: as §1

[18] = test system: RARa:RXR (NR concentration 270 nM, RXRa partner concentration 90 nM)
In short: as §1

[19] = test system: RARa homodimer (NR concentration 270 nM)
In short: as §1

[20] = test system: RARb:RXRa (NR concentration 270 nM, RXRa partner concentration 90 nM)
In short: as §1

Row | Sequence | PBM binding z-score [1] | PBM binding z-score [2] | PBM binding z-score [3] | PBM binding z-score [4] | PBM binding z-score [5] | PBM binding z-score [6] | PBM binding z-score [7] | PBM binding z-score [8] | PBM binding z-score [9] | PBM binding z-score [10] | PBM binding z-score [11] | PBM binding z-score [12] | PBM binding z-score [13] | PBM binding z-score [14] | PBM binding z-score [15] | PBM binding z-score [16] | PBM binding z-score [17] | PBM binding z-score [18] | PBM binding z-score [19] | PBM binding z-score [20]
1 | CAAACTAGGTCACGAAAGGTCAAAGTAGAATGAC | 7.59 | 8.11 | 8.28 | 7.19 | 2.72 | 6.77 | 10.6 | 8.55 | 6.87 | 8.89 | 8.54 | 9.02 | 2.85 | 3.25 | 6.18 | 6.93 | 2.94 | 7.51 | 4.51 | 5.71
2 | TGTCAAAGTTCAAATGTAACGTAAGTATCCACAC | 7.51 | 6.72 | 5.84 | 4.79 | 3.48 | 5.53 | 8.25 | 7.12 | 5.15 | 6.93 | 0.32 | 4.15 | 1.72 | 2.11 | 2.82 | 5.13 | 4.03 | 3.93 | 2.08 | 5.02
3 | ACTATTAGTTGAGACGAGTGCAACCGATAGGTTG | -0.26 | -0.238 | -0.221 | -0.356 | -0.0624 | -0.254 | 0.511 | 0.0303 | -0.299 | -0.303 | 0.000618 | 0.0242 | 0.728 | 0.584 | 0.204 | 1.96 | 0.737 | 0.0877 | -0.0239 | 0.0996
4 | CAGCCTAGGTCAGCGCCAGTATAGGAGGAACGTT | 1.62 | 1.05 | -0.445 | 0.71 | -0.863 | 1.92 | 0.956 | 1.24 | -0.327 | 0.61 | 1.84 | 1.37 | -1.15 | -0.469 | 0.899 | 0.373 | -0.685 | 1.15 | -0.632 | 3.71
5 | TCTCCTAGGTCAACGATGGTCAGCTAATCTGCTA | 4.13 | 3.59 | 0.622 | 2.49 | 0.781 | 3.76 | 2.68 | 3.76 | 3.64 | 3.51 | 4.1 | 4.22 | 0.539 | 1.02 | 2.22 | 2.36 | -0.309 | 2.66 | 0.663 | 4.28
6 | ACTAGTTGGTCAGCTGATGTCACACACAATTCGG | 0.0768 | -0.317 | -0.115 | 0.235 | -0.112 | 0.0483 | 0.943 | 0.0634 | 0.0518 | 0.0179 | 1.1 | 0.986 | 0.46 | 0.51 | 0.558 | 0.361 | -0.542 | 0.497 | 0.341 | 0.995
